# Reference: PubChem BioAssay (EPA / NIEHS)
# Several values for one entry are separate records, joined by “and”; a condition that tells them apart may be missing. Equal values may be shown once. Inconclusive results are not listed. Some compounds were tested as several samples or in several runs, with calls that do not always agree. Activity calls are given as the source filed them. How the source made its calls: active means hit-call score of the fitted dose curve at least 0.9, where 1 is the maximum; inconclusive means response in the unintended direction; inactive means score below 0.9.
# Biological target: chicken Estrogen Receptor (ERa), ESR1 (gene 396099) (UniProt P06212)
# Test: ATG_chERa_XSP2: Attagene TRANS-FACTORIAL Multi-Species (XSP2) HepG2 Assay for chicken Estrogen Receptor (ERa) (AID 2283817);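 further: actives raise reporter signal above DMSO so AC50 reflects ER activation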
# Procedure, shortened: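 Transiently transfected HepG2 cells expressing chimeric chicken ERa-GAL4 reporter units, dosed 24 h with 3 nM 6-alpha-fluorotestosterone and 1.5 nM norgestrel present. Reporter mRNA measured by RT-PCR and capillary electrophoresis; gain-of-signal fitted relative to DMSO.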
# Sequence of chicken Estrogen Receptor (ERa), ESR1 (gene 396099) (P06212 whole entry, looked up): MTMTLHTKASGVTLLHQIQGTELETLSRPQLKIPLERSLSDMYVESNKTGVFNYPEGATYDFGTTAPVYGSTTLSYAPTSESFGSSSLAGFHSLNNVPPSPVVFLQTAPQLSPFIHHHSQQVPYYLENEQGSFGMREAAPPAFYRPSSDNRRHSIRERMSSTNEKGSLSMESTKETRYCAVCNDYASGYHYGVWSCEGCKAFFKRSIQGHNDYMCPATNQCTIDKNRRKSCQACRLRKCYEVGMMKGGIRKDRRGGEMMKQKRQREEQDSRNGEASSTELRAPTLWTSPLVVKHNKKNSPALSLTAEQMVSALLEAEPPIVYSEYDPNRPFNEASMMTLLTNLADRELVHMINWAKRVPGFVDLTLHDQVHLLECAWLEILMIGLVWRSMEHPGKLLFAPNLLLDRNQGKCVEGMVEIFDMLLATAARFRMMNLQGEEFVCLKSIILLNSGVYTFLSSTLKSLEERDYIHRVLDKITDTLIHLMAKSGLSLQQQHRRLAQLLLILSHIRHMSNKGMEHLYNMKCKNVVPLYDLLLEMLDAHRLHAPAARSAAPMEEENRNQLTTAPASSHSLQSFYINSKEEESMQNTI
SMILES,AC50,outcome
Clc1ccc(C(c2ccc(Cl)cc2)C(Cl)Cl)cc1,2.47 µM (active),–
CCCCCOC(=O)c1ccccc1C(=O)OCCCCC,–,inactive
C[C@]12C=CC3=C4CCC(=O)C=C4CC[C@H]3[C@@H]1CC[C@@H]2O,–,inactive
c1ccc2c(c1)-c1cccc3cccc-2c13,27.7 µM (active),inactive
Oc1ccc2ccc3cccc4ccc1c2c34,9.01 µM (active) and 2.69 µM (active),–
CC(C)(C)C(O)(CCc1ccc(Cl)cc1)Cn1cncn1 (centres undefined),–,inactive
CCCCOC(=O)c1ccccc1C(=O)OCc1ccccc1,46.7 µM (active),–
O=[N+]([O-])c1ccc(Oc2ccc(Cl)cc2Cl)cc1,–,inactive
CCC(C)c1ccc(O)cc1 (centres undefined),6.12 µM (active) and 3.68 µM (active),–
CCCCC(CC)COC(=O)c1ccc(C(=O)OCC(CC)CCCC)c(C(=O)OCC(CC)CCCC)c1 (centres undefined),–,inactive

# Tested on: zebrafish Estrogen Receptor (ER2a), gene 317734
# Test: ATG_zfER2a_XSP2: Attagene TRANS-FACTORIAL Multi-Species (XSP2) HepG2 Assay for zebrafish Estrogen Receptor (ER2a) (AID 2283818);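 further: hits raise reporter mRNA so AC50 reflects activation of zebrafish ER2a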
# Procedure, shortened: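 HepG2 cells transiently transfected with GAL4-UAS reporter units and chimeric zebrafish ER2a-Gal4, exposed 24 h; medium contains 3 nM 6-alpha-fluorotestosterone and 1.5 nM norgestrel. Reporter mRNA quantified by RT-PCR, HpaI digestion, capillary electrophoresis; gain versus DMSO.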
SMILES,AC50,outcome
Clc1ccc(C(c2ccc(Cl)cc2)C(Cl)Cl)cc1,2.85 µM (active),–
C[C@]12C=CC3=C4CCC(=O)C=C4CC[C@H]3[C@@H]1CC[C@@H]2O,–,inactive
c1ccc2c(c1)-c1cccc3cccc-2c13,–,inactive
CC(C)(C)C(O)(CCc1ccc(Cl)cc1)Cn1cncn1 (centres undefined),25.8 µM (active),inactive
Clc1ccc(C(c2ccc(Cl)cc2)C(Cl)(Cl)Cl)cc1,22 µM (active),–
CCCCOC(=O)c1ccccc1C(=O)OCc1ccccc1,43.1 µM (active),–
O=[N+]([O-])c1ccc(Oc2ccc(Cl)cc2Cl)cc1,–,inactive
CCC(C)c1ccc(O)cc1 (centres undefined),14.5 µM (active) and 3.22 µM (active),–
CCCCC(CC)COC(=O)c1ccc(C(=O)OCC(CC)CCCC)c(C(=O)OCC(CC)CCCC)c1 (centres undefined),–,inactive

# Tested on: chicken Androgen Receptor (AR), gene 422165
# Test: ATG_chAR_XSP2: Attagene TRANS-FACTORIAL Multi-Species (XSP2) HepG2 Assay for chicken Androgen Receptor (AR) (AID 2283819);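 further: hits raise reporter mRNA above DMSO so potency is for activation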
# Procedure, shortened: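 HepG2 cells transiently transfected with chicken AR–GAL4 chimeric reporter constructs, stimulated with 3 nM 6-alpha-fluorotestosterone plus 1.5 nM norgestrel, dosed 24 h. Reporter mRNA quantified by RT-PCR and capillary electrophoresis; gain of signal fitted versus DMSO.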
SMILES,AC50,outcome
C[C@]12C=CC3=C4CCC(=O)C=C4CC[C@H]3[C@@H]1CC[C@@H]2O,0.00355 µM (active),–
Oc1ccc2ccc3cccc4ccc1c2c34,–,inactive
CCCCOC(=O)c1ccccc1C(=O)OCc1ccccc1,–,inactive
